Bioassay records from PubChem BioAssay.
Sampled rows, rich in hits. Any-hit rate of the full collection: about 5.4%.
JMJD2C inh = inhibitors of GASC-1 histone demethylase, primary screen, biochemical, fluorescence, DELFIA europium | Lysine-specific demethylase 4C (Homo sapiens), Q9H3R0 | GST-JMJD2C(1-420) H3K9me3 demethylation | inhibition, % at 2.35 µM | actives 0.069% (n = 330,000) | AID 2099, 2009;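 active = more than half of a compound's replicate wells show inhibition beyond 50%, single wells judged on their own value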;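 note: signal counts dimethyl H3K9 product captured on neutravidin plate; 0% = median of DMSO wells and 100% = 0.3 times that DMSO median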
SMARCA2 activ = SMARCA2 (BRM) function activators, primary screen, cell-based, luminescence, high throughput. MG213 cells, MMTV-luciferase reporter, dexamethasone, overnight. activation, % at 9.1 µM. actives 1% (n = 370,000). AID 652017, 2013; in the data active = activation above about 7.8%;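 note: 0% = vehicle wells and 100% = reference activator wells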
Granule exo inh = LAMP-1 surface exposure blockers, TALL-104 cells – cell-based, flow cytometry, MLPCN library, primary screen | TALL-104 LAMP-1 surface exposure; cells stimulated with thapsigargin and PMA | inhibition, % at 10 µM | actives 0.66% (n = 360,000) | AID 651702, 2012;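 active = inhibition above about 55%, limit read from the data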
MIN6 prolif = inducers of MIN6 beta-cell proliferation, primary screen, ATP luminescence, uHTS; MIN6 cells proliferation, ATPlite luminescence, 48 h; cells starved in 0.2% serum; 100% = growth in 10% serum; proliferation, % at 10 µM; actives 0.29% (n = 330,000); AID 2380, 2010;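 active = compounds whose signal lies at least 3.5 SD above the mean of all wells on their plate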;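 note: 0% = DMSO-treated cells in low-serum medium and 100% = 10% serum control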
PfM18AAP inh = PfM18AAP inhibitors, malaria aminopeptidase, primary screen, biochemical, QFRET, recombinant enzyme | M18 aspartyl aminopeptidase (Plasmodium falciparum 3D7) | H-Glu-NHMec fluorogenic cleavage | inhibition, % at 7.35 µM | actives 1.2% (n = 290,000) | AID 1822, 2009;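 active = inhibition above the campaign mean inhibition over all tested compounds plus 3 SD, cut at about 28% in these data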;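 note: 0% = plate median of test compound wells and 100% = 2 mM ZnCl2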
ALR inh = inhibitors of human ALR sulfhydryl oxidase, primary screen, biochemical, H2O2 detection, HRP-luminol luminescence, single point; FAD-linked sulfhydryl oxidase ALR (Homo sapiens), P55789; purified ALR, DTT oxidation; inhibition, % (concentration not given with the values); actives 3.8% (n = 290,000);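 active = mean replicate inhibition above about 79%, with every replicate also reaching it, limit read from the data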
Target sequence (P55789 whole entry, looked up): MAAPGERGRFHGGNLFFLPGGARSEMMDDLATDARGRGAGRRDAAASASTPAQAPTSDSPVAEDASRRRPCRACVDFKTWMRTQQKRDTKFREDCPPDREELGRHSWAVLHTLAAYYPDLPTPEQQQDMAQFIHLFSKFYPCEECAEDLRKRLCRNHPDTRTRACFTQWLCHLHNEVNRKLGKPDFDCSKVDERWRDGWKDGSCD
An asterisk follows results filed as active; . = not tested or not shown.

SMILES	JMJD2C inh	SMARCA2 activ	Granule exo inh	MIN6 prolif	PfM18AAP inh	ALR inh
CCN(CC)c1ccc(NC(=O)CC2Oc3ccccc3NC2=O)c(C)c1 (configuration not stated)	10	-1	0	1	14	98*
O=C(N/N=C/c1ccc([N+](=O)[O-])o1)C1CCCC1	15	1	-1	0	17	-8
COC(=O)[C@H](Cc1ccccc1)NC(=O)N1CCCCC1	-2	-1	1	-1	5	-29
CC(=O)c1ccc(N2C(=O)C3C(C2=O)C(C(=O)c2ccc(Cl)cc2)N2CCCC32)cc1 (configuration not stated)	.	3	.	.	-2	.
CCN(CC)CCCn1c2c(c(SCC(=O)Nc3ccc4c(c3)OCCO4)nc1=O)CCC2	-1	-3	-2	-3	.	98*
CCOC(=O)CCSc1cc(C)c2ccccc2n1	3	2	-6	-1	7	0
COc1ccc(CCNC(=O)CSc2nc(O)c(CC(C)C)c(=O)[nH]2)cc1OC	14	-2	-1	-1	3	98*
COc1cccc(/C=N/NC(=O)CNC(=O)c2ccc3c(c2)OCCO3)c1O	10	0	-1	0	8	94*
CC(C)(C)N(Cc1ccccc1)C(=O)COC(=O)c1ccc(S(=O)(=O)N2CCOCC2)cc1	11	0	63*	0	.	-2
Cc1cccc(N2CCN(C(=O)CCN3C(=O)C4C5C=CC(C5)C4C3=O)CC2C)c1 (configuration not stated)	-2	-2	-6	-2	-2	84*
COc1ccc(CCNC(=O)CN2CCOc3ccccc32)cc1OC	-29	-2	-2	2	-3	14
CCOC(=O)c1c(CCl)nc2ccccc2c1-c1ccccc1	-5	-7	0	-6	5	96*
N#CCC[C@@H]1CC[C@]2(CCCN(Cc3ccc(Cl)cc3)C2)O1	.	-3	.	.	.	.
O=C1CCCCC1C(Nc1ccc(Cl)cc1)c1ccccc1 (configuration not stated)	11	0	4	-4	8	98*
O=[N+]([O-])c1ccc(O)c(NC(=S)Nc2ccccc2)c1	-7	2	-1	-1	9	98*
CC(C)(C)C(=O)NC1CCCCN(Cc2cccc(Cl)c2)C1=O (configuration not stated)	.	-3	.	.	.	.
O=S(=O)(Nc1ccc(NS(=O)(=O)c2ccccc2)c(Cl)c1)c1ccccc1	.	3	-4	.	.	.
COc1cc(/C=N/N2C(=O)C3C4C=CC(CC4)C3C2=O)ccc1O (configuration not stated)	-10	-2	8	1	0	90*
OC(c1ccccc1)(c1ccccc1)C1CCN(CCCOc2ccc(-c3cccnc3)cc2)CC1	.	6	.	.	.	.
O=C(Nc1cccc(Cl)c1N1CCOCC1)c1cccs1	2	2	0	2	1	91*
COC(=O)[C@]12C[C@H](CC(=O)NCCCCc3ccccc3)C(=O)N(Cc3cccc4ccccc34)C1=C[C@H](C(C)(C)C)O[C@@H]2C	.	-1	.	.	.	.
COc1ccc(S(=O)(=O)N2CCCc3nc(C)c(C)cc32)cc1	.	4	.	.	.	.
COc1cc(/C=N/NC(=O)NC2CCCCC2)cc(OC)c1O	-8	-3	-4	-1	29*	99*
S=c1[nH]nc(COc2ccccc2)n1/N=C/c1ccc(Cl)cc1Cl	3	-1	-6	1	11	6
CCN(CCCNC(=O)c1[nH]c(C)c(C(C)=O)c1C)c1cccc(C)c1	6	-3	2	-3	5	99*
O=C1CC(c2ccccc2)Cc2nc3ncnn3cc21 (configuration not stated)	32	3	2	0	28*	-19
CC(C)NC(=O)Cn1c(-c2cncs2)nc2ccccc21	.	-3	.	.	.	.
CC1(c2nc3ccccc3[nH]2)CCCC2=Nc3ccccc3CN21 (configuration not stated)	.	-1	-4	.	.	.
COc1cc(/C=C(\C#N)c2nc3ccccc3n2C)cc(OC)c1O	-5	-4	0	-1	15	99*
